Bioassay records deposited in PubChem BioAssay by Broad Institute.
Rows were chosen to be rich in hits. Some 8.1% of all compounds tested hit in one or more screens of this group.
Hedgehog inh: Sonic Hedgehog pathway inhibition. Shh-LIGHT2 Gli-luciferase reporter, 30 h. inhibition, % (no concentration beside the values). hit rate 2.1% among 22,000. AID 2313;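 active = mean inhibition across valid replicates above about 65%, limit read from the data; inconclusive = mean under the limit, yet half or more replicates past it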;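 note: pathway switched on by Shh-conditioned medium diluted 1 in 25 in low serum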
PD-1 reverse act: activators reversing PD-1 mediated T-cell inhibition; primary human CD4 T cells, PD-L1 beads, CellTiter-Glo 96 h; activation, % (concentration not given with the values); 29,000 tested, under 10 active; AID 2316; call rule not given here
MITF inh: inhibitors of MITF | TRPM1 promoter luciferase, luminescence, 24 h | inhibition, % (test concentration not listed) | hit rate 0.28% among 37,000 | AID 2240; in the data active = inhibition above about 85%; inconclusive = no clear call, values can overlap the other calls; inactive = below about 68%;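 note: human melanocyte line stably carrying TRPM1 promoter luciferase reporter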
NOMO-1 viab: STK33 inhibitor candidate reducing NOMO-1 cell viability; AID 2330; hit rate 7.5% among 37,000; inhibition, % (concentration not given with the values); NOMO-1 AML viability, CellTiter-Glo luminescence, 72 h; in the data active = inhibition above about 80%; inconclusive = no clear call, values can overlap the other calls
A number is an active result; – = inactive; ? = inconclusive; · = no result shown.

SMILES	Hedgehog inh	PD-1 reverse act	MITF inh	NOMO-1 viab
c1ccc(C(c2ccccc2)N2CCC2)cc1	–	–	–	–
COC(=O)C1=NNC(c2ccccc2)(c2ccccc2)C1	–	–	–	?
COc1cccc2c(=O)c(CCC(=O)O)c(C)[nH]c12	·	·	–	–
COC(=O)c1cc2c(C)nn(-c3ccccc3)c2s1	–	–	–	–
C[C@H](CO)N1C[C@H](C)[C@H](CN(C)Cc2ccc(C(=O)Nc3ccccc3N)cc2)Oc2ccc(NC(=O)Nc3ccccc3)cc2C1=O	·	–	–	?
COc1ccc(CC(N)C(=O)N[C@H]2[C@@H](O)[C@H](n3cnc4c(N(C)C)ncnc43)O[C@@H]2CO)cc1 (some centres undefined)	97.1	–	92.1	97.8
COc1ccc(NC(=O)Nc2ccc3c(c2)C(=O)N([C@@H](C)CO)C[C@@H](C)[C@@H](CN(C)Cc2ccc(C(F)(F)F)cc2)O3)cc1	·	–	–	?
O=C(CSC1CC(=O)N(c2ccc(OC(F)(F)F)cc2)C1=O)Nc1ccc(Cl)cc1 (centres undefined)	·	–	–	–
COC(=O)c1cc(NC(=O)CSc2nnc(-c3ccccc3O)n2-c2ccccc2)ccc1Cl	·	–	–	–
C[C@@H]1CN([C@H](C)CO)C(=O)Cc2cc(NC(=O)Nc3ccccc3)ccc2O[C@@H]1CN(C)CC1CCCCC1	·	–	–	104.4
Cc1ccc(NC(=O)CCN2C(=O)c3ccccc3S2(=O)=O)cc1Cl	·	–	–	–
C[C@H]1CN([C@@H](C)CO)C(=O)c2cccc(NC(=O)c3nc4ccccc4s3)c2O[C@H]1CN(C)C(=O)Nc1ccc(C(F)(F)F)cc1	–	–	–	109.5
COC(=O)c1ccc(C(=O)OC)c(NC(=O)COc2cc(C)c(C)cc2C)c1	·	·	–	–
C[C@@H]1CN([C@H](C)CO)C(=O)Cc2cc(NC(=O)CCCCCC(=O)Nc3ccccc3N)ccc2O[C@@H]1CN(C)Cc1ccc(-c2ccccc2)cc1	·	–	–	141
C[C@@H]1CN([C@@H](C)CO)C(=O)c2cc(NC(=O)Nc3ccccc3)ccc2O[C@@H]1CN(C)Cc1ccc(C(=O)Nc2ccccc2N)cc1	·	–	–	110.9
COc1ccc(N=C(C)c2c(C(F)(F)F)[nH]n(-c3nc4ccccc4s3)c2=O)cc1OC	–	–	–	–
COc1ccc(NC(=O)Nc2cccc3c2O[C@@H](CN(C)Cc2ccc(C(=O)Nc4ccccc4N)cc2)[C@H](C)CN([C@H](C)CO)C3=O)cc1	·	–	–	125
C[C@H](CO)N1C[C@H](C)[C@@H](CN(C)C(=O)Nc2cccc3ccccc23)Oc2c(NC(=O)c3nc4ccccc4s3)cccc2C1=O	–	–	–	98.8
C[C@H](CO)N1C[C@H](C)[C@H](CN(C)Cc2ccc(C(=O)Nc3ccccc3N)cc2)Oc2ccc(NC(=O)Cc3ccccc3)cc2C1=O	·	–	–	103.6
COc1ccc(C(=O)Oc2c(S(=O)(=O)c3ccccc3)c(C)nn2-c2ccccc2)cc1	·	–	–	116
COC(=O)c1cccc(NC(=O)CN(c2ccc(I)cc2)S(C)(=O)=O)c1C	·	–	–	100.2
C=C(C)[C@@]12O[C@@H]1[C@@]1(C)C(=CC2=O)CC[C@@H](O)[C@@H]1C	–	–	–	114
C[C@@H]1CN([C@@H](C)CO)C(=O)c2cccc(NS(=O)(=O)c3ccc(Cl)cc3)c2O[C@@H]1CN(C)Cc1ccc(-c2ccccc2)cc1	?	–	–	115
CCn1c(SCC(=O)Nc2ccc(OC)c(Cl)c2)nnc1-c1ccccc1O	·	–	–	–
O=C(/C=C/c1ccc(O)cc1)CC(=O)/C=C/c1ccc(O)cc1	–	–	–	108
SMILES	Hedgehog inh	PD-1 reverse act	MITF inh	NOMO-1 viab
COc1ccc(NC(=O)Nc2ccc3c(c2)C(=O)N([C@H](C)CO)C[C@@H](C)[C@@H](CN(C)Cc2ccc(Cl)c(Cl)c2)O3)cc1	·	–	–	98
C[C@H](CO)N1C[C@H](C)[C@H](CN(C)CC2CCCCC2)Oc2ccc(NS(=O)(=O)c3ccc(F)cc3)cc2CC1=O	–	·	–	104
CCn1c(SCC(=O)Nc2cccc(Cl)c2Cl)nc2ccccc2c1=O	–	–	–	–
C[C@H]1CN([C@@H](C)CO)C(=O)c2cc(NC(=O)Nc3ccc(F)cc3)ccc2O[C@H]1CN(C)Cc1ccncc1	·	–	–	100
Cn1c2ccccc2c2c3c(c4c5ccccc5n(CCC#N)c4c21)CNC3=O	–	–	–	140
O=c1cc(NCc2ccccc2)n(-c2ccccc2)c(=O)n1-c1ccccc1	·	–	–	–
CN1C(=O)C(O)(CC(=O)c2ccccn2)c2cc(Br)ccc21 (centres undefined)	·	–	–	117
COc1ccc(NC(=O)CC2NC3CCCCC3NC2=O)cc1 (centres undefined)	·	–	–	–
Cc1ccc(S(=O)(=O)N(C)C[C@@H]2Oc3c(NS(=O)(=O)c4c(C)noc4C)cccc3C(=O)N([C@H](C)CO)C[C@@H]2C)cc1	–	–	–	–
C[C@@H]1CN([C@H](C)CO)C(=O)Cc2cc(NC(=O)Nc3ccc(F)cc3)ccc2O[C@@H]1CN(C)CC1CCCCC1	·	–	–	100.1
Cc1ccc(-n2c(C)nnc2SCC(=O)Nc2ccc(Br)c(C)c2)cc1C	·	·	–	–
CCOC(=O)c1ccc(-n2c(C)cc(C=C3C(=O)NC(=S)NC3=O)c2C)cc1	–	–	–	121
C[C@@H]1CN([C@H](C)CO)C(=O)Cc2cc(NC(=O)C3CCCCC3)ccc2O[C@@H]1CN(C)CC1CCCCC1	75.8	–	–	–
CN(C)c1ccc(/C=C2/C(=O)Nc3ccccc32)cc1	–	–	–	–
CCN(CC)CCN1Cc2c(sc(C)c2C)N(C(=O)c2ccccc2)C1	–	–	–	–
C[C@H](CO)N1C[C@H](C)[C@H](CN(C)Cc2ccccc2)Oc2ccc(NS(=O)(=O)c3ccc(F)cc3)cc2CC1=O	–	–	–	–
C[C@H]1CN([C@@H](C)CO)C(=O)c2cc(NC(=O)Nc3ccc(F)cc3)ccc2O[C@H]1CN(C)Cc1ccc(Oc2ccccc2)cc1	·	–	–	–
CCn1c(SCC(=O)Nc2ccc(Cl)c(Cl)c2)nnc1-c1ccc(Br)cc1	·	–	–	–
CNC[C@H]1Oc2c(NC(=O)c3nc4ccccc4s3)cccc2C(=O)N([C@H](C)CO)C[C@@H]1C	–	–	–	97.3
CCC(C)CCCCCCCCC1CC(=O)NC(CCC(N)=O)C(=O)NC(CC(C)C)C(=O)NC(CC(C)C)C(=O)NC(C(C)C)C(=O)NC(CC(=O)O)C(=O)NC(CC(C)C)C(=O)NC(C(C)C)C(=O)O1 (centres undefined)	–	–	–	110.6
COc1ccc(-n2c(CSc3nnc(-c4ccc(OC)c(OC)c4)n3-c3ccccc3)n[nH]c2=S)cc1	·	–	–	–
CS(=O)c1sc(C(=O)OCc2ccccc2)c2c1C(=O)CC(C)(C)C2 (centres undefined)	·	–	–	116
